Some test systems named below: HCT-15 colon; HT29 colon; SNB-75 CNS; SNB-19 CNS; U251 CNS; PC-3 prostate; SK-MEL-5 melanoma; UACC-62 melanoma; LOX IMVI melanoma; SK-MEL-28 melanoma.
What all share (assay): NCI-60 one-dose screen, 48 h (100 = growth as untreated, 0 = no growth, -100 = all killed)
Common to all, as to details: 10 µM unless noted

“And” between values parts separate entries of the source, which are not always exact repeats. Identical values can stand only once. The panel holds about 83,000 compounds, 20% with a hit somewhere; the sample as a whole holds those more often.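 A percent growth of 40 corresponds to 60% growth inhibition; 0 means no net growth; -100 means all cells died. Active threshold: below 10.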 Unmarked numbers belong to inactive results. The source made the active and inactive calls.

For the compound `O=[N+]([O-])c1ccc(N2CCN=N2)cc1`, the growth with HCT-15 colon is 80%; in the assay on HT29 colon, 88.4%; with SNB-75 CNS, 89.2%; in the assay on SNB-19 CNS, 94.7%; in the assay on U251 CNS it was 88.1%; in the assay on PC-3 prostate, 73.8%. The growth in the assay on SK-MEL-5 melanoma was 93.3%; with UACC-62 melanoma, 68.7%; in the assay with LOX IMVI melanoma it was 73.3%; in the assay with SK-MEL-28 melanoma, 93.7%.

Take `CCC/C(=N/NC(N)=O)c1ccco1`: the growth with HCT-15 colon was 103%; with HT29 colon, 93.7%; with SNB-75 CNS, 75.2%; in the assay on SNB-19 CNS it was 90.1%; in the assay on U251 CNS, 91.8%; in the assay on PC-3 prostate, 86.8%. In addition, the growth with SK-MEL-5 melanoma was 99.5%; with UACC-62 melanoma it was 92.7%; with LOX IMVI melanoma, 98.1%; with SK-MEL-28 melanoma, 97.7%.

With `Nc1ccc2ccc(NS(=O)(=O)N3CCCCC3)cc2c1`, the growth with HCT-15 colon was 18.6%; with HT29 colon, 4.34% (active); with SNB-75 CNS it was 30.1%; in the assay on SNB-19 CNS it was 40.3%; in the assay with U251 CNS it was 23.3%; in the assay on PC-3 prostate, 43.6%. The growth in the assay with SK-MEL-5 melanoma was 25.3%; with UACC-62 melanoma, 16.7%; with LOX IMVI melanoma, 46.6%; with SK-MEL-28 melanoma it was 55.8%.

In the case of `CC(=O)Oc1ccc(C2(c3ccc(OC(C)=O)cc3)C(=O)Nc3ccccc32)cc1`, the growth in the assay with HCT-15 colon was 67.3% and 73%; in the assay with HT29 colon, 112% and 131%; with SNB-75 CNS it was 85.3% and 158%; in the assay with SNB-19 CNS, 108% and 101%; in the assay on U251 CNS it was 108% and 102%; in the assay with PC-3 prostate it was 65.3% and 52.3%. The growth with SK-MEL-5 melanoma is 96.8% and 95%; in the assay on UACC-62 melanoma, 84.2% and 87.3%; in the assay on LOX IMVI melanoma, 53.9% and 46.7%; in the assay with SK-MEL-28 melanoma it was 99.6% and 108%.

With `COC(=O)c1ccccc1Cl`, the growth in the assay on HCT-15 colon is 100%; with HT29 colon, 111%; in the assay on SNB-75 CNS, 96.6%; in the assay with SNB-19 CNS it was 108%; in the assay with U251 CNS, 97.4%; in the assay on PC-3 prostate it was 96.9%. Besides, the growth in the assay with SK-MEL-5 melanoma is 103%; with UACC-62 melanoma it was 104%; with LOX IMVI melanoma, 98.6%; in the assay with SK-MEL-28 melanoma, 115%.

Turning to `OCc1cccc(F)c1`, the growth in the assay with HCT-15 colon is 10.2%; in the assay on HT29 colon, 17.7%; with SNB-75 CNS, 102%; in the assay on SNB-19 CNS it was 92.2%; in the assay on U251 CNS, 83.5%; with PC-3 prostate it was 91%. Further, the growth in the assay with SK-MEL-5 melanoma is 92.6%; with UACC-62 melanoma, 84.7%; with LOX IMVI melanoma, 76.8%; with SK-MEL-28 melanoma, 116%.

In the case of `Nc1ccccc1SC(CC(=O)c1ccccc1)c1cccc([N+](=O)[O-])c1` (stereo not given), the growth is 66.3% and 49.4% in the assay on HCT-15 colon; 11.5% and 30.2% in the assay on HT29 colon; 74.9% and 78.1% in the assay with SNB-75 CNS; 89.8% with SNB-19 CNS; 57.5% and 61.1% in the assay on U251 CNS; 75% and 71.6% in the assay on PC-3 prostate. Also, the growth is 96.3% in the assay on SK-MEL-5 melanoma; 85.5% and 94% in the assay with UACC-62 melanoma; 33.5% and 10.9% with LOX IMVI melanoma; 96% and 102% with SK-MEL-28 melanoma.

For the compound `Cc1ccc(C(=O)c2ccc(C)cc2)cc1`, the growth in the assay on HCT-15 colon is 99.8% and 102%; in the assay on HT29 colon, 95.4% and 102%; in the assay with SNB-75 CNS, 86.4% and 99.5%; with SNB-19 CNS, 86.9% and 105%; in the assay on U251 CNS it was 94.1% and 105%; with PC-3 prostate, 95.8% and 92.5%. In addition, the growth with SK-MEL-5 melanoma was 95.6% and 100%; in the assay with UACC-62 melanoma, 92.7% and 101%; in the assay on LOX IMVI melanoma, 100% and 90.4%; in the assay with SK-MEL-28 melanoma, 111% and 106%.

Take `CN(C)C(=N)N=C(N)N`: the growth in the assay on HCT-15 colon was 83.1% and 121%; in the assay with HT29 colon, 98.6% and 113%; in the assay on SNB-75 CNS, 101% and 114%; with SNB-19 CNS it was 106% and 108%; in the assay with U251 CNS, 81.1% and 118%; with PC-3 prostate, 104%. Besides, the growth in the assay with SK-MEL-5 melanoma was 103% and 131%; in the assay with UACC-62 melanoma, 99.7% and 120%; with LOX IMVI melanoma, 87% and 110%; in the assay on SK-MEL-28 melanoma, 116% and 106%.

On to `C/C=C(/C(=O)NC(N)=O)C(C)C`, for which the growth in the assay with HCT-15 colon is 110%; with HT29 colon, 106%; in the assay on SNB-75 CNS, 120%; with SNB-19 CNS it was 110%; in the assay with U251 CNS it was 98.8%; with PC-3 prostate, 105%. The growth with SK-MEL-5 melanoma was 115%; in the assay on UACC-62 melanoma it was 110%; in the assay on LOX IMVI melanoma it was 100%; in the assay on SK-MEL-28 melanoma it was 117%.

Turning to `O=[N+]([O-])c1cccc2ccc(N/N=C/c3ccccc3O)nc12`, the growth in the assay on HCT-15 colon is 93.6% and 98%; in the assay with HT29 colon, 93.3% and 106%; in the assay with SNB-75 CNS it was 67.8% and 87.9%; with SNB-19 CNS, 99.3% and 108%; in the assay with U251 CNS, 93.7% and 98.6%; in the assay with PC-3 prostate, 76.1% and 84.4%. The growth in the assay with SK-MEL-5 melanoma is 88% and 90.9%; in the assay with UACC-62 melanoma it was 85.5% and 94.6%; in the assay on LOX IMVI melanoma, 83.6% and 91.4%; in the assay on SK-MEL-28 melanoma, 134% and 109%.

On to `Nc1ccc(Cl)c(S(=O)(=O)O)c1`, for which the growth was 101% with HCT-15 colon; 105% in the assay on HT29 colon; 93.3% in the assay with SNB-75 CNS; 94.4% in the assay with SNB-19 CNS; 99.8% in the assay on U251 CNS; 108% in the assay with PC-3 prostate. Moreover, the growth was 101% with SK-MEL-5 melanoma, 102% in the assay on UACC-62 melanoma, 97.5% in the assay with LOX IMVI melanoma and 106% with SK-MEL-28 melanoma.

On to `CCOCCC(=O)O`, for which the growth in the assay with HCT-15 colon is 108%; with HT29 colon it was 104%; in the assay with SNB-75 CNS, 93.3%; with SNB-19 CNS, 109%; in the assay on U251 CNS, 106%; in the assay on PC-3 prostate it was 91.7%. For the same compound, the growth in the assay with SK-MEL-5 melanoma was 96.1%; in the assay on UACC-62 melanoma, 102%; in the assay on LOX IMVI melanoma it was 102%; with SK-MEL-28 melanoma, 109%.

For the compound `C/C=C/C(=O)OCCCCCCCCCCCC`, the growth with HCT-15 colon was 123%; in the assay on HT29 colon it was 92.6%; in the assay on SNB-75 CNS it was 101%; with SNB-19 CNS, 85.2%; in the assay on U251 CNS, 98.6%; in the assay on PC-3 prostate, 101%. The growth with SK-MEL-5 melanoma was 97.7%; with UACC-62 melanoma it was 91.6%; with LOX IMVI melanoma, 106%; in the assay with SK-MEL-28 melanoma it was 114%.

For `CC1=CC(=O)C=CC1=Nc1ccc(N(C)C)cc1`, the growth is 96.8% and 32.4% with HCT-15 colon; 105% and 45.1% in the assay with HT29 colon; 123% and 76.4% in the assay on SNB-75 CNS; 97.1% and 73.4% with SNB-19 CNS; 21.2% in the assay on U251 CNS; 56% and 12.1% in the assay with PC-3 prostate. Moreover, the growth in the assay on SK-MEL-5 melanoma was 89.4% and 17.6%; in the assay on UACC-62 melanoma, 88.1% and 18.2%; with LOX IMVI melanoma it was 83.4%; with SK-MEL-28 melanoma, 96.8% and 74.7%.

`CC(NC(=O)CCl)c1ccccc1` (stereo not given): the growth with HCT-15 colon is 94.9%; with HT29 colon it was 104%; with SNB-75 CNS, 85.6%; with SNB-19 CNS it was 103%; in the assay with U251 CNS it was 103%; in the assay on PC-3 prostate, 95.2%. The growth is 93.7% with SK-MEL-5 melanoma, 102% with UACC-62 melanoma, 98.2% in the assay with LOX IMVI melanoma and 111% in the assay on SK-MEL-28 melanoma.

Regarding `CCCCOC1NC(=O)NC(=O)C1(F)C(=O)OCC` (stereo not given), the growth in the assay on HCT-15 colon is 70% and 48.2%; in the assay on HT29 colon, 74.1% and 52.3%; in the assay with SNB-75 CNS it was 78% and 81.8%; with SNB-19 CNS it was 101% and 82.6%; with U251 CNS it was 91.6%; with PC-3 prostate, 88.4% and 85.6%. Moreover, the growth is 81% and 66.9% with SK-MEL-5 melanoma; 72% and 52.8% with UACC-62 melanoma; 73.5% and 52.5% in the assay on LOX IMVI melanoma; 83.4% and 70.7% in the assay on SK-MEL-28 melanoma.

`O=C1Cc2ccccc2C(=O)N1`: the growth in the assay with HCT-15 colon is 99.2%; in the assay with HT29 colon, 88.9%; in the assay on SNB-75 CNS it was 96.1%; in the assay with SNB-19 CNS it was 106%; with U251 CNS, 86.1%; in the assay with PC-3 prostate, 95.2%. The growth with SK-MEL-5 melanoma is 106%; with UACC-62 melanoma it was 92.2%; with LOX IMVI melanoma, 42.1%; in the assay with SK-MEL-28 melanoma it was 106%.

Consider `COc1ccc(/C=N/NC(N)=S)cc1`, for which the growth in the assay with HCT-15 colon was 106%; in the assay on HT29 colon it was 102%; in the assay on SNB-75 CNS, 87.7%; with SNB-19 CNS, 100%; in the assay on U251 CNS, 96.7%; in the assay with PC-3 prostate, 86.9%. Besides, the growth with SK-MEL-5 melanoma is 104%; in the assay with UACC-62 melanoma it was 101%; with LOX IMVI melanoma it was 95.8%; in the assay on SK-MEL-28 melanoma, 112%.

With `Cc1cc(-c2ccc(N=Nc3c(C)nn(-c4ccc(S(=O)(=O)O)cc4)c3O)c(C)c2)ccc1N=Nc1ccc(O)c(C(=O)O)c1`, the growth was 97.9% in the assay on HCT-15 colon; 115% in the assay with HT29 colon; 99.9% with SNB-75 CNS; 99.9% with SNB-19 CNS; 99.1% in the assay with U251 CNS; 98.2% in the assay on PC-3 prostate. Besides, the growth was 98.7% in the assay with SK-MEL-5 melanoma, 91.2% with UACC-62 melanoma, 95.4% in the assay on LOX IMVI melanoma and 106% in the assay on SK-MEL-28 melanoma.

On to `O=C(NC(CSSCC(NC(=O)OCc1ccccc1)C(=O)O)C(=O)O)OCc1ccccc1` (stereo not given), for which the growth in the assay with HCT-15 colon is 90.9% and 98.4%; with HT29 colon it was 92.7% and 96%; with SNB-75 CNS it was 78.4% and 90.8%; in the assay on SNB-19 CNS, 93.2% and 104%; in the assay on U251 CNS, 84.2% and 97.5%; in the assay with PC-3 prostate, 90.5% and 73.1%. In addition, the growth is 90% and 102% in the assay on SK-MEL-5 melanoma; 91.5% and 102% in the assay on UACC-62 melanoma; 103% and 95% with LOX IMVI melanoma; 96.6% and 104% in the assay with SK-MEL-28 melanoma.

The values above are taken from PubChem BioAssay (NCI).
